This is part of a sample that, as a whole, favours compounds with a hit. Of some 83,000 tested, about 20% had one in any assay.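 48-hour exposure, single concentration, 96-well plates; percent growth endpoint where 0 means no net growth. Active: below 10.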 Active and inactive are the calls of the source.
Experiments:
Assay in all cases: NCI-60 one-dose screen, 48 h (100 = growth as untreated, 0 = no growth, -100 = all killed)
Conditions in all cases: 10 µM unless noted
NCI-H23 lung = tested on: NCI-H23 lung
NCI-H226 lung = tested on: NCI-H226 lung
NCI-H322M lung = tested on: NCI-H322M lung
HOP-62 NSCLC = tested on: HOP-62 NSCLC
NCI-H460 lung = tested on: NCI-H460 lung
HOP-92 NSCLC = tested on: HOP-92 NSCLC
NCI-H522 lung = tested on: NCI-H522 lung
A549/ATCC NSCLC = tested on: A549/ATCC NSCLC
786-0 renal = tested on: 786-0 renal
COLO 205 colon = tested on: COLO 205 colon

Measured: growth

O=C1/C(=C/c2ccc(OCc3ccccc3)cc2)Oc2cc(OCCN3CCCCC3)ccc21
inactive: NCI-H23 lung 74.5% | NCI-H226 lung 89.6% | NCI-H322M lung 97.9% | HOP-62 NSCLC 95.7% | NCI-H460 lung 70.3% | HOP-92 NSCLC 70.9% | NCI-H522 lung 87.5% | A549/ATCC NSCLC 80.1% | 786-0 renal 69% | COLO 205 colon 105%

CCN(CCO)CCC(=O)c1ccc([N+](=O)[O-])cc1
inactive: NCI-H23 lung 102% | NCI-H226 lung 99.5% | NCI-H322M lung 101% | HOP-62 NSCLC 109% | NCI-H460 lung 111% | HOP-92 NSCLC 92.9% | NCI-H522 lung 100% | A549/ATCC NSCLC 103% | 786-0 renal 103% | COLO 205 colon 116%

CC1(C)CC[C@]23CC[C@]4(C)[C@H](CC[C@@H]5[C@@]6(C)C/C(=C/c7ccncc7)C(=O)C(C)(C)[C@@H]6CC[C@]54C)[C@H]2[C@H]1OC3=O
inactive: NCI-H23 lung 61.4% [100 µM] | NCI-H226 lung 77.4% [100 µM] | NCI-H322M lung 96.5% [100 µM] | HOP-62 NSCLC 10.2% [100 µM] | NCI-H460 lung 51% [100 µM] | HOP-92 NSCLC 16.8% [100 µM] | NCI-H522 lung 50.9% [100 µM] | A549/ATCC NSCLC 70.1% [100 µM] | 786-0 renal 31% [100 µM] | COLO 205 colon 90.5% [100 µM]

CC1(C)CC[C@]2(C(=O)O)CC[C@]3(C)C(=CC[C@@H]4[C@@]5(C)C/C(=C/c6ccco6)C(=O)C(C)(C)[C@@H]5CC[C@]43C)[C@@H]2C1
active: NCI-H23 lung -25.6% [100 µM] | NCI-H226 lung -42.4% [100 µM] | NCI-H322M lung -48.8% [100 µM] | HOP-62 NSCLC -85.3% [100 µM] | NCI-H460 lung -55.9% [100 µM] | HOP-92 NSCLC -82.1% [100 µM] | NCI-H522 lung -39.3% [100 µM] | A549/ATCC NSCLC -4.53% [100 µM] | 786-0 renal -19.5% [100 µM] | COLO 205 colon -80.7% [100 µM]

COc1ccc(C(=O)/C=C/c2ccccn2)c(O)c1
inactive: NCI-H23 lung 85.4% | NCI-H226 lung 98% | NCI-H322M lung 95.3% | HOP-62 NSCLC 87.5% | NCI-H460 lung 89.7% | HOP-92 NSCLC 78.6% | NCI-H522 lung 69.4% | A549/ATCC NSCLC 94% | 786-0 renal 79.6% | COLO 205 colon 103%

COc1ccc(-c2cc(-c3ccc(Cl)cc3)nc(NCCCCNc3ccnc4cc(Cl)ccc34)n2)cc1
inactive: NCI-H23 lung 86.4% | NCI-H226 lung 75% | NCI-H322M lung 94.4% | HOP-62 NSCLC 78.1% | NCI-H460 lung 89.7% | HOP-92 NSCLC 46.2% | NCI-H522 lung 80% | A549/ATCC NSCLC 91.8% | 786-0 renal 73.5% | COLO 205 colon 30.4%

C=C(C)C1CCC2(C(=O)O)CCC3(C)C(CCC4C5(C)CCC(OC(=O)NCc6ccccc6)C(C)(C)C5CCC43C)C12 (stereo not given)
active: HOP-92 NSCLC -4.47% | NCI-H522 lung -6.51%
inactive: NCI-H23 lung 32.3% | NCI-H226 lung 44.8% | NCI-H322M lung 59.3% | HOP-62 NSCLC 48.4% | NCI-H460 lung 29.4% | A549/ATCC NSCLC 26.7% | 786-0 renal 44.8% | COLO 205 colon 13.7%

CCOC(=O)COc1ccc2c(c1)O/C(=C\c1ccc(O)cc1)C2=O
inactive: NCI-H23 lung 104% | NCI-H226 lung 97.7% | NCI-H322M lung 99.7% | HOP-62 NSCLC 104% | NCI-H460 lung 104% | HOP-92 NSCLC 115% | NCI-H522 lung 97% | A549/ATCC NSCLC 108% | 786-0 renal 112% | COLO 205 colon 115%

CC[C@]1(O)CC2CN(CCc3c([nH]c4ccccc34)[C@@](C(=O)OC)(c3cc4c(cc3OC)N(C=O)[C@H]3[C@@](O)(C(=O)OC)[C@H](OC(C)=O)[C@]5(CC)C=CCN6CC[C@]43[C@@H]65)C2)C1 (stereo not given in full)
inactive: NCI-H23 lung 21.5% | NCI-H322M lung 59.8% | HOP-62 NSCLC 16.9% | HOP-92 NSCLC 25.4% | A549/ATCC NSCLC 16.7% | 786-0 renal 16.8%
active: NCI-H226 lung 2.28% | NCI-H460 lung 3.19% | NCI-H522 lung -21.5% | COLO 205 colon -61.1%

N#C/C(C(=O)c1ccccc1)=C1/C(=O)Nc2ccc(Br)cc21
inactive: NCI-H23 lung 94.4% | NCI-H226 lung 96.6% | NCI-H322M lung 101% | HOP-62 NSCLC 84.1% | NCI-H460 lung 105% | HOP-92 NSCLC 109% | NCI-H522 lung 99.1% | A549/ATCC NSCLC 104% | 786-0 renal 101% | COLO 205 colon 113%

N#Cc1c(Cl)nc(SCC2CO2)nc1-c1ccccc1 (stereo not given)
inactive: NCI-H23 lung 101% | NCI-H226 lung 114% | NCI-H322M lung 105% | HOP-62 NSCLC 92.8% | NCI-H460 lung 101% | HOP-92 NSCLC 89.8% | NCI-H522 lung 101% | A549/ATCC NSCLC 124% | 786-0 renal 99.5% | COLO 205 colon 131%

O=C1Nc2ccccc2/C1=C/C(=O)c1ccc(N2CCCCC2)cc1
inactive: NCI-H23 lung 75.7% | NCI-H226 lung 86.7% | NCI-H322M lung 96.6% | HOP-62 NSCLC 102% | NCI-H460 lung 77.9% | HOP-92 NSCLC 56.7% | NCI-H522 lung 61.7% | A549/ATCC NSCLC 95.1% | 786-0 renal 98.7% | COLO 205 colon 74.6%

O=C(NCc1ccccc1)C(Cl)Cl
inactive: NCI-H23 lung 104% | NCI-H226 lung 93.3% | NCI-H322M lung 102% | HOP-62 NSCLC 98.6% | NCI-H460 lung 108% | HOP-92 NSCLC 95.1% | NCI-H522 lung 101% | A549/ATCC NSCLC 97.4% | 786-0 renal 104% | COLO 205 colon 116%

COC(=O)[C@@H](NC(=O)NC(=O)NC(=O)CI)C(C)C
inactive: NCI-H23 lung 93.8% | NCI-H226 lung 85.1% | NCI-H322M lung 103% | HOP-62 NSCLC 86.3% | NCI-H460 lung 89.3% | A549/ATCC NSCLC 94.6% | COLO 205 colon 38.6%
active: HOP-92 NSCLC -17.7% | NCI-H522 lung -85.9% | 786-0 renal -25.1%

CC1Cc2c(Cl)ncnc2N(C)c2ccccc21 (stereo not given)
active: NCI-H226 lung 1.16% | 786-0 renal 4.7% | COLO 205 colon -81.1%
inactive: NCI-H23 lung 18.6% | NCI-H322M lung 26.8% | HOP-62 NSCLC 22.8% | NCI-H460 lung 21.2% | HOP-92 NSCLC 26% | NCI-H522 lung 57.7% | A549/ATCC NSCLC 16.6%

N#C/C(C(=O)c1ccccc1)=C1/C(=O)Nc2ccccc21
inactive: NCI-H23 lung 102% | NCI-H226 lung 104% | NCI-H322M lung 100% | HOP-62 NSCLC 86.3% | NCI-H460 lung 106% | HOP-92 NSCLC 105% | NCI-H522 lung 97.6% | A549/ATCC NSCLC 106% | COLO 205 colon 105%
active: 786-0 renal 6.59%

O=C(C[n+]1ccn(CC(OCc2ccc(Cl)cc2Cl)c2ccc(Cl)cc2Cl)c1)c1ccc(F)cc1 (stereo not given)
active: NCI-H23 lung -87.8% | NCI-H226 lung -76.4% | NCI-H322M lung -89.3% | HOP-62 NSCLC -91.3% | NCI-H460 lung -86.1% | HOP-92 NSCLC -87.5% | NCI-H522 lung -82.2% | 786-0 renal -94.3% | COLO 205 colon -84.8%
inactive: A549/ATCC NSCLC 29.9%

CC(C)(C)c1cc(C(=O)Nc2ccccc2C(=O)NCCN)cc(C(C)(C)C)c1
inactive: NCI-H23 lung 79.9% | NCI-H226 lung 78.3% | NCI-H322M lung 21.9% | HOP-62 NSCLC 67.8% | HOP-92 NSCLC 19.6% | NCI-H522 lung 16.1%
active: NCI-H460 lung -55.2% | A549/ATCC NSCLC 7.64% | 786-0 renal -35.7% | COLO 205 colon -76.6%

COc1ncc(-c2ccc3nccc(C#CCCCCC(=O)O)c3c2)cc1NS(=O)(=O)c1ccc(F)cc1F
active: HOP-92 NSCLC -21.7% | 786-0 renal 3.82%
inactive: NCI-H23 lung 44% | NCI-H226 lung 46.4% | NCI-H322M lung 18.3% | HOP-62 NSCLC 29.9% | NCI-H460 lung 12.3% | NCI-H522 lung 43.4% | A549/ATCC NSCLC 14.8% | COLO 205 colon 28.6%

COc1ccc(-c2c(C)nn3c(NCCN4CCOCC4)cc(C)nc23)cc1OC
inactive: NCI-H23 lung 102% | NCI-H226 lung 94.2% | NCI-H322M lung 102% | HOP-62 NSCLC 95% | NCI-H460 lung 103% | HOP-92 NSCLC 108% | NCI-H522 lung 106% | A549/ATCC NSCLC 96.6% | 786-0 renal 94.7% | COLO 205 colon 111%

CC1(C)CC(=O)c2c(ccc(C(=O)C[C@@H](N)CO)c2N)O1
active: NCI-H322M lung 5.96% | HOP-62 NSCLC 2.01% | NCI-H460 lung 4.1%
inactive: NCI-H23 lung 45.9% | NCI-H226 lung 27.5% | HOP-92 NSCLC 82.7% | NCI-H522 lung 20.1% | A549/ATCC NSCLC 15.3% | 786-0 renal 66.7% | COLO 205 colon 17.9%

CCN=C1C=CC(=C(c2ccc(N(CC)CC)cc2)c2ccc(N(CC)CC)cc2)c2ccccc21
active: NCI-H23 lung -53.5% | NCI-H226 lung -58.3% | NCI-H322M lung -38.9% | HOP-62 NSCLC -71.8% | NCI-H460 lung -72% | HOP-92 NSCLC -72.8% | NCI-H522 lung -65.5% | A549/ATCC NSCLC -59.8% | 786-0 renal -64.3% | COLO 205 colon -90.7%

CCOC(=O)c1nn(C2CCCCO2)c2ccc(NS(=O)(=O)c3ccc(C)cc3)cc12 (stereo not given)
inactive: NCI-H23 lung 100% | NCI-H226 lung 102% | NCI-H322M lung 104% | HOP-62 NSCLC 101% | NCI-H460 lung 99.4% | HOP-92 NSCLC 96.4% | NCI-H522 lung 98% | A549/ATCC NSCLC 95.1% | 786-0 renal 94.4% | COLO 205 colon 121%

O=C(NCc1ccc(Cn2c(=O)sn(-c3ccccc3)c2=O)cc1)OCc1ccc2c(Br)cc(Br)c(O)c2n1
active: NCI-H23 lung -47.2% | NCI-H226 lung -25.8% | HOP-62 NSCLC -48.4% | NCI-H460 lung -21% | HOP-92 NSCLC -58.7% | NCI-H522 lung -47.1% | A549/ATCC NSCLC -52.3% | 786-0 renal -78.7% | COLO 205 colon -75.6%
inactive: NCI-H322M lung 43.1%

COc1cc(NCc2ccccc2O)c2ncccc2c1
inactive: NCI-H23 lung 97.7% | NCI-H226 lung 104% | NCI-H322M lung 90.7% | HOP-62 NSCLC 83.5% | NCI-H460 lung 97.3% | HOP-92 NSCLC 81.1% | NCI-H522 lung 88.3% | A549/ATCC NSCLC 110% | 786-0 renal 69.5% | COLO 205 colon 96.9%

Cc1nc(-c2ccccc2)sc1CC#N
inactive: NCI-H23 lung 106% | NCI-H226 lung 93.1% | NCI-H322M lung 101% | HOP-62 NSCLC 102% | NCI-H460 lung 103% | HOP-92 NSCLC 99.2% | NCI-H522 lung 94.6% | A549/ATCC NSCLC 100% | 786-0 renal 104% | COLO 205 colon 122%

Source: PubChem BioAssay (NCI)
